These results are taken from the supplement of paper PMC11417369.

The full ranking holds about 25,000 sequences; the median of “ln(normalized median fluorescence intensity)” is about 7.1, and the highest 2% start at about 10. This is one part of a sample in which the highest values are shown more often than they occur.

For the experiment, the system named is PfSIP2 AP2 domain 1 (GST-tagged). Kind of experiment: gcPBM binding intensity (ln(normalized median fluorescence intensity)); higher = stronger DNA binding. In short, it runs like this:
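Binding intensity values are the highest Masliner-normalised natural-log median intensity among replicate spots of either probe orientation. The binding step lasted 1 h in 1× PBS with 1% milk, 0.2 mg/ml BSA, 0.5% salmon testes DNA and 0.03% Triton X-100, using GST-tagged P. falciparum DNA-binding domains expressed in E. coli on an Agilent 4 × 180k array of primer-extended double-stranded 36-bp intergenic genomic probes plus negative controls. Alexa488 anti-GST antibody and a 488 nm scan detected bound protein.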
As for “TTGTTAAATATTTATAAAATGAATTTAAAATGTACT [CACACA_negctrl_site665]”, the “gcPBM binding intensity (ln)” value amounted to 7.05.

With “TAAAATTTAAAATATACACACAAAAAGTTATTACAA [CACACA_site4080]”, the “gcPBM binding intensity (ln)” value turned out to be 6.93.

As for “TATATACTCAGACATACACACAAATAAAAAAACACC [CACACA_site5820]”, the “gcPBM binding intensity (ln)” value is 8.07.

Turning to “TAATTACACTTTAAAAGTACATATATAATAACATTA [XGTACX_site379]”, the “gcPBM binding intensity (ln)” value stood at 7.04.

On to “TACAAACACCCATATACACACAAAAAAAAAATAAAA [CACACA_site5421]”, for which the “gcPBM binding intensity (ln)” value worked out at 7.05.

“TTTGAGTGCACATACACACAGACATACATTTAAATA [CACACA_site3403]”: the “gcPBM binding intensity (ln)” value was 11.9.

Consider “TATAAAACGGATGAACAACAAATCATATGGCACAAA [TGCATGCA_negctrl_site608]”, for which the “gcPBM binding intensity (ln)” value was 7.23.

In the case of “TCCTTTTTGAAATGTTGTACTTTTTTTATCTTTCAT [XGTACX_site953]”, the “gcPBM binding intensity (ln)” value came out at 7.12.

For AATAAAAATAATATAGTGCATAATATAAGGAAAAAA, the “gcPBM binding intensity (ln)” value was determined as 9.36.

As for TATACCAATGAATGAGTGCAAAGAAGATAAGGAAAA, the “gcPBM binding intensity (ln)” value was found to be 8.58.

Consider “ACATACATATGTAAATGTACAAAATATCCATAGATT [XGTACX_site2782]”, for which the “gcPBM binding intensity (ln)” value was 6.81.

Regarding “CATTTTCATTTTAAGGTGCATTAATATTTATTTTAA [GTGCAC_site9437]”, the “gcPBM binding intensity (ln)” value was determined as 10.4.

In the case of “TAATGATAAATACATACACACAAAAAATGATATATA [CACACA_site7258]”, the “gcPBM binding intensity (ln)” value stood at 6.86.

In the case of TATAAGGCAATAATAGTGCACTAAGATATATAATGA, the “gcPBM binding intensity (ln)” value came out at 10.6.

Consider ACTGCGTTTTTACACGCGCACTGCAATGAACAATAT, for which the “gcPBM binding intensity (ln)” value came out at 8.05.

Take “TGGGAAAAAATATATGCACACCCCCCAAAAAAAAAA [CACACA_site8696]”: the “gcPBM binding intensity (ln)” value amounted to 10.8.

Consider “TATTTAAAATAATAACAAAATTAACATAAATATATA [GTGCAC_negctrl_site472]”, for which the “gcPBM binding intensity (ln)” value was found to be 6.82.

Take “CATATAAATATTTGTGCACACAATTATTAATAATTA [CACACA_site3884]”: the “gcPBM binding intensity (ln)” value came to 9.35.

Take “AAAAGAAAATTAAATTAACACACATAAATATATATA [CACACA_site8482]”: the “gcPBM binding intensity (ln)” value is 7.27.

Consider CTCATTTTGTTAATGGTGCAAAAAAAAAAAAAAAAA, for which the “gcPBM binding intensity (ln)” value was determined as 11.

“ATAGTTTAATTTATATGTACATATAATATTGATTTG [XGTACX_site7520]”: the “gcPBM binding intensity (ln)” value was 7.29.

For “ATATTACAAATATAATGTACAAAATATAAATATGCA [XGTACX_site8106]”, the “gcPBM binding intensity (ln)” value was 6.85.

With “TTTTGTAATGTGAATATTTGTATATTATTTGTATAT [CACACA_negctrl_site1677]”, the “gcPBM binding intensity (ln)” value is 7.03.

As for “CATATAAAAATATATGCACACAAATAAAAAATTATA [CACACA_site9210]”, the “gcPBM binding intensity (ln)” value is 7.29.

Consider “ATTAAAAAAAAAGAGCGTACAAATAATTACTTCTTT [XGTACX_site8262]”, for which the “gcPBM binding intensity (ln)” value is 6.83.

Turning to “TATATATTCATAAAGTGTACATGTTTATATATATAT [XGTACX_site7585]”, the “gcPBM binding intensity (ln)” value turned out to be 8.48.

As to “ATTATGTACAAAATGGTGCAATATTATACATATATA [GTGCAC_site9468]”, the “gcPBM binding intensity (ln)” value was 10.4.

Take “TCATTTTAATTAAAAGTGCAAAAAATAATATAACTA [GTGCAC_site9968]”: the “gcPBM binding intensity (ln)” value was determined as 8.31.

On to “CCTATATAATATATTTGTACTTAATAATTAAAGTGT [XGTACX_site5151]”, for which the “gcPBM binding intensity (ln)” value came to 7.16.

For the sequence “TTTTTTAAATATATGGTGCATAGAAAGATATTATAC [GTGCAC_site9984]”, the “gcPBM binding intensity (ln)” value is 10.

As for “GGACTTAAATAAAATGGTACAGAATTTATATATATT [XGTACX_site8214]”, the “gcPBM binding intensity (ln)” value is 6.83.

Regarding “AAAAATAAAACAATTACACACATAATTTTATTTTTA [CACACA_site928]”, the “gcPBM binding intensity (ln)” value worked out at 6.86.

In the case of “GCAATTTTTTTTAAGAGTACTAATATATTATAGTGG [XGTACX_site7316]”, the “gcPBM binding intensity (ln)” value turned out to be 7.11.

On to “GTATATATATATATATATATATATTTTTATTTATTT [CACACA_negctrl_site589]”, for which the “gcPBM binding intensity (ln)” value is 7.42.

In the case of “AAAAAAAAAAGAAATTGTACTTTTTGTTTAATAATT [XGTACX_site4681]”, the “gcPBM binding intensity (ln)” value turned out to be 6.65.

Turning to “AGAATAATAAAATGGGTGCAATAGTTTTTTTTTTTT [GTGCAC_site9823]”, the “gcPBM binding intensity (ln)” value was determined as 10.4.

In the case of “TATATATATTTTATATGTACGTATGGAACAATATGA [XGTACX_site8167]”, the “gcPBM binding intensity (ln)” value was found to be 7.38.

As for “TACTATAAGATATATACACACAAGAAATACAAAACG [CACACA_site6764]”, the “gcPBM binding intensity (ln)” value is 7.53.

As for “ATTTATATTACCCTTGCATGTAGGTGCAATTTTTTT [TGCATGCA_site757]”, the “gcPBM binding intensity (ln)” value is 11.

“AATATTTATGGGTGCACACAAACATACATATATATA [CACACA_site3395]”: the “gcPBM binding intensity (ln)” value came to 11.8.

Take “TATAAACATAAAACCAGTACATATATATTTTTCTTC [XGTACX_site212]”: the “gcPBM binding intensity (ln)” value turned out to be 6.84.

As for “ATAAAATTATTATATACATGCAAAATTAATATATTG [TGCATGCA_site507]”, the “gcPBM binding intensity (ln)” value stood at 6.84.

Take “TATTATTTTTCATATGCATGCAAAAATAAAAAAATA [TGCATGCA_site350]”: the “gcPBM binding intensity (ln)” value is 7.05.

With “TTTTTATTTTTTTATTTCTTATCAAATAAAATATAT [XGTACX_negctrl_site537]”, the “gcPBM binding intensity (ln)” value stood at 6.84.

“TGAACAGGTCATAATTTACACACTATATATTTTATT [CACACA_site8123]”: the “gcPBM binding intensity (ln)” value was determined as 6.87.

With “ATGAACATTTATAAATGTACTCACATATATATATTT [XGTACX_site6692]”, the “gcPBM binding intensity (ln)” value was 7.02.

As to “AGCATTAAAAATGGAATGGAATTAAGCTATATATTA [CACACA_negctrl_site1571]”, the “gcPBM binding intensity (ln)” value worked out at 6.63.

With “ATAAAATAAAATAAATGTACACGAAAAAAAATATTT [XGTACX_site3747]”, the “gcPBM binding intensity (ln)” value worked out at 7.25.

For the sequence “CACATATACAAAAAGAAATGTTTAGTTGAAAATTAA [CACACA_negctrl_site1407]”, the “gcPBM binding intensity (ln)” value turned out to be 6.67.

In the case of “TAAAATTAAATGAAATCATTATTCATTTTTATTTTA [CACACA_negctrl_site1281]”, the “gcPBM binding intensity (ln)” value was determined as 6.67.

As to “TATAATGTATGTAGTGCACACCTCTATAATATATTA [CACACA_site8560]”, the “gcPBM binding intensity (ln)” value was determined as 10.3.

Turning to “ATTTTTTAAATTTAAACACACATTTTGTATATGTTT [CACACA_site1654]”, the “gcPBM binding intensity (ln)” value was 7.02.

Take “ATCTATCATATTTATGCACACAAAAATAATTAATTC [CACACA_site8837]”: the “gcPBM binding intensity (ln)” value was 7.35.

“TATTTTATCATTTGCACACGCACACCCACATAAAAA [CACACA_site354]”: the “gcPBM binding intensity (ln)” value is 8.03.

For ACGGAAAAAGAAAAGGTGCATATGGACACAATATAT, the “gcPBM binding intensity (ln)” value came out at 11.3.

As to “ATGGAATATTTCATGATTTTTTTAATTTTTTTATTG [XGTACX_negctrl_site55]”, the “gcPBM binding intensity (ln)” value worked out at 6.6.

“AGAACATGCAAACATGCACACAGAAAAAAAAAATAT [CACACA_site8442]”: the “gcPBM binding intensity (ln)” value turned out to be 8.26.

On to “TAAATTATATTATGCACACTTAAAAATATATTTAAC [CACACA_site3512]”, for which the “gcPBM binding intensity (ln)” value came to 9.01.
